From PubChem BioAssay AID1346428 (National Center for Advancing Translational Sciences (NCATS), 2018)
In all, about 48,000 compounds went through this assay and about 1,200 (2.5%) were called active. Not shown: some 2% with an inconclusive outcome. This is one part of a sample in which actives are shown more often than they occur.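 Rule for the calls: active = activation of at least 60% and not above a set upper limit (about 1 call in 100 departs from these limits); inconclusive = activation of 40% to 60%, or above that upper limit; inactive = activation under 40%.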

molecular target: Probable G-protein coupled receptor 32 (Homo sapiens) (UniProt O75388); assay: qHTS for Agonists of Human Resolvin D1 Receptor DRV1; conditions: CHO-K1 GPR32 beta-arrestin PathHunter luminescence, 90 min; at 76.9 µM; hits give high values; zero percent set by DMSO-only wells
Excerpt: Endogenous resolution of inflammation is known to be transduced through various GPCRs and their natural mediators of lipid nature. Resolvin D1 (RvD1) is one of the active players in resolution of acute inflammation through regulation of anti-inflammatory pathways; it is known to enhance phagocytosis of human macrophages, limits neutrophils infiltration, etc. […] The search for GPR32-activating small molecules with anti-inflammatory effects similar to its natural omega-3 derivative ligand in order to use them as research tools for further studies of inflammation and its resolution was the goal of this screening project. For primary screening assay, we used CHO-K1 GPR32 beta-arrestin cell line (DiscoveRx, #93-0321C2A) and the PathHunter(R) beta-Arrestin Assay (DiscoveRx) which measures recruitment of beta-arrestin to the GPR32 and generates chemiluminescent signal. These engineered cells stably transfected with GPR32 co-express GPR32-fused small 42-amino acid fragment of beta-Gal called ProLinktrade mark, and […] -tagged beta-Arrestin fusion protein. When GPR32 is activated by a ligand, it stimulates binding of beta -Arrestin to ProLink-tagged GPR32, and two parts of beta-Gal complement forming a functional enzyme. Upon substrate (PathHunter(R) Detection reagent) addition, beta-Gal hydrolyzes it and generates a chemiluminescent signal.
The cells were thawed and plated in thawing media containing F-12 HAM (Invitrogen, #11765-054), 10% FBS (Invitrogen, #10082), 1x Glutamine, and 1x Pen/Strep onto the 175-mm flask for 24 hours. Then, thawing media was replaced with Growth media which contains 800microg/mL Geneticin (Invitrogen, #10131) and 300microg/mL Hygromycin B (Invitrogen, #10687) in addition to described above. For the assay, the cells were harvested at ~80% confluent stage with Cell Dissociation buffer (Gibco, #13151), and seeded at 2,500 cells/ 3microL/well in assay media (PathHunter(R) Cell Plating Reagent, DiscoverX, #93-0563R1B) using MultiDrop Combi dispenser (Thermo Scientific, Logan, UT) onto white solid bottom tissue culture-treated 1536-well plates (Greiner # 789173-F) and allowed to attach overnight at 37 degrees C, 95% humidity, 5% CO2, . Next, 23nL/well of compound solutions in DMSO were added with a Pin Tool (Kalypsis, San Diego, CA) to the assay plates. As the basal control (EC0), 23 nL/well of DMSO was used on each plate. The cells were incubated in the presence of compounds or DMSO for 90 minutes at 37 degrees C, 5% CO2. Subsequently, 1.5microL/well of PathHunter(R) Detection Reagent prepared per the manufacturer's instructions was added to the assay plates with BioRAPTR FRDtrade mark dispenser (Beckman Coulter, San Francisco, CA) and incubated for 1 hour at ambient temperature prior to the measurement of the luminescent signal on ViewLux(R) uHTS Microplate Imager (Perkin Elmer, Waltham, MA).

Probable G-protein coupled receptor 32 (Homo sapiens), sequence (O75388 whole entry, looked up): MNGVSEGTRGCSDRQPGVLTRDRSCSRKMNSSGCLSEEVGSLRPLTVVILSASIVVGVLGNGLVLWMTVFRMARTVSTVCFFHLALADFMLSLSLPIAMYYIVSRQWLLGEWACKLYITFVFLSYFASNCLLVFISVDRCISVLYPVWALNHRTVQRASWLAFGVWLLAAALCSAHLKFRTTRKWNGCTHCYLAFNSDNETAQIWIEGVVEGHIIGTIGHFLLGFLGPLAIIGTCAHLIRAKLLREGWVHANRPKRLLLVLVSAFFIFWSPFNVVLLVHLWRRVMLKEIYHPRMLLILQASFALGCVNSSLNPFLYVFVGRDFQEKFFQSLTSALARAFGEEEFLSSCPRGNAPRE

activation, active:
Cc1oc2ccc(O)c(CN3CCCCC3)c2c1C(=O)Nc1cccc(C(F)(F)F)c1 106%
Cc1ccc(OCC(=O)Nc2ccc(Cl)c(-c3nc4ccccc4[nH]3)c2)cc1C 70.6%
CCN(CC)CCNC(=O)c1cc2c(=O)oc3ccc(C)cc3c2s1 67.3%
COc1cccc(CNC(=O)CCc2nc(-c3ccc(C)cc3)no2)c1 92.5%

activation, inactive:
Cc1c(NC(=O)Nc2ccc(F)c(Cl)c2)c(=O)n(-c2ccccc2)n1C -8.62%
Cc1ccc(NC(=O)CSc2nc3c([nH]c4ccccc43)c(=O)n2-c2ccccc2)cc1Cl -26.8%
CCN(C(=O)Cn1c(=O)nc(-c2ccccc2)c2cc(Cl)ccc21)c1cccc(C)c1 -7.41%
CCCCN(C)CCCNC(=O)CN1N=C(c2ccc(OC)cc2)CCC1=O 11.3%
Cc1ccccc1OCc1ccc(-c2nc(C#N)c(N3CCCCC3)o2)o1 -28.2%
CCN(CCCNC(=O)CSc1cc(=O)n(C)c2cc(Cl)ccc12)c1cccc(C)c1 3.23%
CC(=O)c1ccc(N2CCN(C3C(=O)c4ccccc4N3C(C)=O)CC2)cc1 (configuration not stated) -28.3%
Brc1cccc(-c2nnn3c2nc(NC2CCCCC2)c2ccccc23)c1 -7%
CCOc1ccc(CCNC(=O)CSc2cc(=O)n(C)c3ccc(Cl)cc23)cc1OCC -7.71%
O=C(CSc1n[nH]c(-c2ccccc2)n1)N1CCCCC1 7.63%
O=C(NCCc1csc(-c2ccc(C(F)(F)F)cc2)n1)C(=O)Nc1ccc(F)c(Cl)c1 -7.23%
COc1ccc(Cl)cc1N(C)C(=O)c1cc2c(=O)oc3ccc(C)cc3c2s1 29.1%
CCOc1ccc(NC(=O)c2cnn(-c3ccccc3)c2-n2cccc2)cc1 -6.74%
COC(=O)c1c(NC(=O)CCCOc2ccccc2)sc2c1CCC(C)C2 (configuration not stated) 7.01%
CCc1nc2ccc(C(=O)N3CCN(c4cccc(Cl)c4)CC3)cc2nc1CC -29.3%
COc1ccc(CCC(=O)NCc2ccc3c(c2)CCN3C(=O)c2ccc(F)cc2)cc1 -17.6%
Cc1ccc(C)c(N2CCN(CCCNC(=O)Nc3ccc(Cl)cc3)CC2)c1 37.2%
O=C(COCc1cc(-c2ccc3c(c2)OCO3)on1)N1CCN(c2cccc(Cl)c2)CC1 -10.3%
